# High-throughput results from PubChem.
# Sampled rows, rich in hits. Any-hit rate of the full collection: about 3.3%.
# PI4K2A block – blocks human PI4K2A kinase activity. Q9BTU6. purified PI4K2A, ADP-Glo luminescence, 1 h; active compounds read low. activity change, negative = inhibition, % at 76.9 µM. 420,000 tested, 0.13% active; in the data active means activity change below about -50%; inconclusive means mostly about -30% to -49%
#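 ADP-Glo luminescence measured ADP generated by PI4K2A enzyme (4 ug/mL before mixing) with 1.2 mM PI substrate (pre-mix) and 300 microM ATP (pre-mix). Tris pH7.5 buffer with MgCl2, Triton X-100; 1 h reaction at ambient temperature.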
# DRD3 agonist – D3 dopamine receptor (human) agonism; D3R DiscoveRx beta-arrestin cells, luminescence, 90 min; 410,000 tested, 0.58% active; AID 652048; max activation, %; P35462; in the data active means max activation above about 30%
# Target sequence (P35462 whole entry, looked up): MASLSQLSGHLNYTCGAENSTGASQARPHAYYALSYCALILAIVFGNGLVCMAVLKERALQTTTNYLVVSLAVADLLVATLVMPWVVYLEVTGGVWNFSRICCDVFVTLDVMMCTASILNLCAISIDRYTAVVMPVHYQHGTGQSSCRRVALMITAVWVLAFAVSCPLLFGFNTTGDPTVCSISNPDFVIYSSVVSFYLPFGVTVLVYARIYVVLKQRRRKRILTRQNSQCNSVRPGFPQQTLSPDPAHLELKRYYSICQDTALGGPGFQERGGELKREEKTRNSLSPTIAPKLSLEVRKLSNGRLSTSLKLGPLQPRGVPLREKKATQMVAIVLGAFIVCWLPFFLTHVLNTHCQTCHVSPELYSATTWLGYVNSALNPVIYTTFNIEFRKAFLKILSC
#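 Agonist-mode cell screen: cells plated at 1500/well and incubated overnight at 37 °C, then exposed to library compounds for 90 min at 37 °C. Detection reagent was added for 30–60 min at room temperature, and luminescence was read.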
# DRD3 antagonist – blocks the human D3 dopamine receptor; D3R cells, DiscoveRx beta-arrestin luminescence, antagonist mode; active compounds read low; max response, negative = inhibition, %; P35462; 360,000 tested, 2.5% active; AID 652054; in the data active means max response below about -50%; inconclusive means no clear call, values can overlap the other calls
#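 Cells plated overnight at 1500 cells/well, then exposed to library compounds with dopamine controls for 90 minutes at 37 degrees C. DiscoveRx reagent added for 30–60 minutes at room temperature; luminescence read, quantitative HTS format.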
# PI5P4K alpha inh – PI5P4K alpha (human) kinase inhibition; PI5P4Kalpha enzyme, ADP-Glo luminescence, 60 min; active compounds read low; P48426; 330,000 tested, 1.2% active; max response, %; active means max response of -50% or lower; inconclusive means between -30% and -50%; inactive means -30% or higher; further: value at the top dose of about 77 µM
#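 Enzyme plus substrate dispensed, test compounds pinned in, then ATP (5 microM final) added. After 60 min at RT, ADP-Glo reagent 1 for 45 min and reagent 2 for 30 min preceded luminescence imaging.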
# LDHA inh – LDHA (human) enzyme inhibition | P00338 | purified LDHA, NADH/diaphorase-resazurin fluorescence; active compounds read low | activity change, % (values are at about 110 or 230 µM) | 480,000 tested, 0.15% active | AID 1347041; in the data active means activity change below about -30%; inconclusive means mostly about -25% to -30%
#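 Resorufin fluorescence (ex540/em590), read at 0 and 20 min after diaphorase/resazurin addition, reports the NADH left after a 5 min room-temperature reaction of 2 nM human LDH5 with 0.06 mM NADH and 0.2 mM pyruvate.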
# A number is an active result; – = inactive; ? = inconclusive; · = no result given.
SMILES,PI4K2A block,DRD3 agonist,DRD3 antagonist,PI5P4K alpha inh,LDHA inh
O=C(NNC1=Nc2ccccc2SC1)c1ccc(Cl)cc1,–,–,-73,–,–
CCOc1c(Br)cc(/C=C/C(=O)c2ccc(OC)cc2)cc1OC,·,·,·,·,–
COc1cccc(-c2ccc(-c3noc(-c4cccs4)n3)c(OC)n2)c1,–,–,–,–,-38.0
CCCc1ccc(OCC(O)CN2CCN(c3ccccc3)CC2)cc1 (configuration not stated),–,68.0,?,–,–
Oc1ccc(N=Nc2ccccc2C(F)(F)F)c2cccnc12,–,–,-124.5,–,–
Cc1cc(C)c(NC(=O)c2ncoc2-c2cccc(Cl)c2)c(C)c1,·,·,·,·,–
CSC1=NS(=O)(=O)c2c(C)nn(C)c2S1,–,–,-69.1,-76.3,–
Cc1oc(-c2ccccc2Cl)nc1CSc1nc2c(c(=O)[nH]1)CCCC2,–,30,–,–,–
Oc1c(Cl)cc(Cl)cc1/C=C/c1ccc2cccc(O)c2n1,–,32.2,–,–,–
COc1cc(OC)cc(C(=O)Nc2ccc3nc(N4CCCC4)sc3c2)c1,·,·,·,·,–
CC1=CC2=NC(=O)/C(=C\c3cc(C)n(-c4ccc(F)cc4)c3C)C(=N)N2O1,–,–,–,–,–
NCc1cc2c3c(c1)CCCN3CCC2,–,–,-65.5,–,–
c1ccc(-n2nnnc2NCCc2c[nH]c3ccccc23)cc1,–,–,-52,–,–
Cc1cc2n(n1)CC(CNC1CCN(Cc3ccccc3)CC1)CN2 (configuration not stated),·,·,·,·,–
O=C(NCCCN1CCN(c2cccc(Cl)c2)CC1)c1nc(-c2ccncc2)no1,–,–,-64,·,–
OC(c1ccccc1)(c1ccccc1)C1CCN(CCCOc2ccccc2Cl)CC1,–,–,-80,–,–
Cc1ccc(OC(=O)c2ccc(CSc3ccc(Cl)cc3)cc2)c(C(C)(C)C)c1,·,·,·,·,–
CC(=O)c1ccc(N2CCN(C(=O)Cc3c[nH]c4ccccc34)CC2)cc1,·,·,·,·,–
COc1cc(NC(=O)C2CCCN(S(=O)(=O)c3cccc4cccnc34)C2)cc(OC)c1 (configuration not stated),–,·,·,·,·
Cn1cc(Cl)c(-c2n[nH]c(=S)n2-c2ccc(F)cc2)n1,–,–,–,–,–
COC(=O)CCCn1c(-c2ccc(C)cc2)c(C)n2c3c(=O)n(C)c(=O)n(C)c3nc12,–,–,·,·,–
O=C(CSc1nc2ccccc2c(=O)[nH]1)c1ccc(O)cc1O,–,–,–,–,–
O=C(Nc1ccc([N+](=O)[O-])cc1)C(=O)Nc1cccc(C(=O)O)c1,–,–,–,-59.6,–
Cc1ccc2nc(N3CCNCC3)c(-n3nc(C)cc3C)nc2c1,·,·,·,·,–
C=CCN1CCc2nc(N)sc2CC1,–,92.8,–,?,–
SMILES,PI4K2A block,DRD3 agonist,DRD3 antagonist,PI5P4K alpha inh,LDHA inh
Cc1ccccc1NC(=O)c1ccc(F)c(S(=O)(=O)N2CCc3ccccc3C2)c1,–,–,·,·,–
Cc1cccc(C)c1-n1cccc1/C=C1/C(=N)N2C(=NC1=O)SN=C2S(C)(=O)=O,–,–,–,–,–
O=C(Cn1cc(COc2ccc(-n3cccc3)cc2)nn1)NS(=O)(=O)c1ccccc1C(F)(F)F,–,–,–,?,–
CC(C)[C@H](NC(=O)N1CC(=O)Nc2ccccc21)C(=O)N1CCC[C@H]1C(=O)O,–,–,–,–,–
O=C(CN1CCN(Cc2ccccc2)CC1)NCCNc1ccc([N+](=O)[O-])cn1,–,–,–,–,–
CCOc1ccc(C(=O)NCC(=O)OCC(=O)Nc2ccc(C)c(S(=O)(=O)N(C)C)c2)cc1,–,–,–,–,-31.4
COCCn1c(C)c(C)c(S(=O)(=O)c2ccc(C)cc2)c1NC(=O)c1ccco1,·,·,·,·,–
Cc1ccc(Cn2nnc3c(=O)n(Cc4nc(-c5ccc(OC(C)C)cc5)no4)cnc32)cc1,·,·,·,·,–
CCOC(=O)c1c(C)n(C)c2ccc(OCC(O)CN(CC)CC)cc12 (configuration not stated),–,–,-53.7,–,–
COc1ccc(/C=N/OCc2ccc(C)cc2)cc1OCc1ccccc1,·,·,·,·,–
O=C(NCc1ccc2c(c1)OCO2)c1cc(-c2ccccc2Cl)on1,–,–,-59,–,–
Cc1ccc(CNC(=O)c2ccc(Cn3nc(C)c(Cl)c3C)o2)cc1,–,–,-53,–,–
CC1(C)CC(NS(=O)(=O)c2ccccc2)CC(C)(C)N1,–,–,–,–,–
COC(=O)c1ccc(CN2CCc3ccc(NC(=O)c4ccncc4)cc3C2)cc1,–,–,?,–,–
CC1(C(=O)NC2CCN(Cc3ccccc3)CC2)CCN1Cc1cc2ccccc2o1 (configuration not stated),–,–,-78,–,–
CCCn1nc(NC(=O)CC)c2cc3cccc(C)c3nc21,–,–,–,–,–
O=C(O)CC1Sc2ccccc2NC1=O (configuration not stated),–,–,–,–,–
COc1ccc(C(=O)Oc2c(C)cccc2C)cc1I,·,·,·,·,–
COc1ccc(-c2sc3ccc(OC)cc3c2C#Cc2cncn2C)cc1,–,34,–,–,–
CCOc1cccc(C(=O)Nc2c(C(=O)c3ccc(OC)cc3)oc3ccccc23)c1,–,32.6,·,·,–
CC(=O)Nc1ccc(NC(=O)c2ccc(CN3CCc4ccccc4C3)cc2)cc1,–,–,-55,–,–
COc1cc(Br)c(/C=C/c2ccc3cccc(O)c3n2)cc1OC,–,–,–,–,–
Cn1c(-c2sc3ccccc3c2Cl)n[nH]c1=S,–,–,-76,–,–
O=[N+]([O-])c1cc(S(=O)(=O)Nc2ccccc2)ccc1N/N=C/c1cn(-c2ccccc2)nc1-c1ccccc1,·,·,·,·,–
CCOc1ccc(-n2c(C)cc(/C=C3/C(=N)N4C(=NC3=O)SN=C4S(C)(=O)=O)c2C)cc1,–,–,–,-64.2,–
SMILES,PI4K2A block,DRD3 agonist,DRD3 antagonist,PI5P4K alpha inh,LDHA inh
COc1ccc(-c2ocnc2C(=O)Nc2cccc(OC)c2)cc1,·,·,·,·,–
CCOC(=O)c1nnc(-c2ccc(C)cc2)nc1Sc1ccccc1Cl,–,–,-85,–,–
COc1cc(-n2c(C)nc3cc(C(=O)N4CCN(C(C)=O)CC4)ccc32)cc(OC)c1OC,–,·,·,·,·
CCC(C)NC(=O)CN1C(=O)N(c2cc(C)cc(C)c2)S(=O)(=O)c2ccccc21 (configuration not stated),·,·,·,·,–
Cc1cc(C)cc(NC(=O)[C@H](NC(=O)[C@@H]2Cc3ccccc3CN2)c2ccccc2)c1,–,–,-108,–,–
O=C(CSc1nnc(C2CC2)n1C1CC1)c1ccc(F)c(F)c1,–,–,–,–,–
CC(C)(C)n1nnnc1C(c1ccccc1)N1CCCN(Cc2ccc(F)cc2)CC1 (configuration not stated),–,–,-105.4,–,–
O=S(=O)(Nc1cccc2cccnc12)c1ccccc1,–,–,-70.6,–,–
CC1(C)Cc2[nH]c(=S)c(C#N)cc2CO1,–,–,?,-88,–
CC(C)c1ccccc1OCCCCCNCCO,–,–,-52,·,–
